Most compounds without a hit are left out; they make up all but 10% or so of the library.
CtBP-E1A blk = inhibitors of CtBP/E1A interaction; activity change, % (no concentration beside the values); AlphaScreen GST-E1A/His-CtBP binding, 1536-well; hits give low values; AID 651724; hit rate 0.49% among 340,000; in the data active = activity change below about -65%; inconclusive = mostly about -30% to -63%
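In 5 uL wells, 23 nL compound meets equimolar GST-E1A and His-CtBP (5X stock 125 nM each) for 2 h, 37 °C. Beads (5X, 50 ug/mL) then 1 h, 37 °C, dark.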
BAZ2B inh = blocks human BAZ2B. AlphaScreen BAZ2B-H3K14Ac peptide displacement. AID 504333. hit rate 4.4% among 360,000. Q9UIF8. Potency, µM (top dose mostly 114 µM), most hits filed as inhibitors; note: nearly all actives have a fitted effect of over 60% in size
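BAZ2B 50 nM plus b-H3(5-23)K14Ac 50 nM, PBS pH 7.4/0.01% Tween-20, 30 min RT; compound added (max 110 uM), 30 min RT; streptavidin donor/Ni-chelate acceptor beads 10 ug/mL final, 20 min dark; AlphaScreen read.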
Six1-Eya2 inh = Six1/Eya2 interaction inhibition. AlphaScreen GST-Six1/His-Eya2 binding, biochemical; hits give low values. activity change, % (no concentration beside the values). hit rate 0.56% among 360,000; in the data active = activity change below about -65%; inconclusive = mostly about -30% to -63%
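AlphaScreen luminescence read after one hour at 37 °C in darkness. Pin-transferred compounds met GST-Six1 and His-Eya2 protein (5X stock 250 nM/500 nM) plus glutathione donor and Ni-chelate acceptor beads (5X, 50 ug/mL).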
JMJD2A Tudor = inhibitors of human JMJD2A Tudor domain. AlphaScreen JMJD2A-Tudor / H3K4me3 peptide binding. Potency, µM (top dose mostly 114 µM), hits mostly inhibitors. hit rate 4.4% among 390,000. AID 504339; note: nearly all actives have a fitted effect of over 50% in size
G9a inh-1 = G9a (human) methyltransferase inhibition. Q96KQ7. G9a H3K9 monomethylation, AlphaScreen, 2 h. Potency, µM (doses to about 102 µM), most hits filed as inhibitors. hit rate 8.8% among 350,000. AID 504332; note: nearly all actives have a fitted effect of over 75% in size
Target sequence (Q96KQ7 913-1193 limits assumed): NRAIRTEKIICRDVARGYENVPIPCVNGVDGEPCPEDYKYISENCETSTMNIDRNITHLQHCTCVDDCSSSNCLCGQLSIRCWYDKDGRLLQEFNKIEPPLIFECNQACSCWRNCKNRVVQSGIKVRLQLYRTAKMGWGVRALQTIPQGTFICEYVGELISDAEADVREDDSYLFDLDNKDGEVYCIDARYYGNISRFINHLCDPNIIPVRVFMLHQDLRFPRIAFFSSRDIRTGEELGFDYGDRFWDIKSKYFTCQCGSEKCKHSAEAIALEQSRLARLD
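Readings reflect AlphaScreen signal from monomethyl-H3K9 antibody detection. HMT at 20 nM; substrate b-H3K9 500 nM; cofactor SAM 20 uM; 2 h RT reaction; compounds tested as titrations in qHTS with 15 min preincubation.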
HP1b chromo inh = HP1-beta chromodomain-methylated histone interaction inhibition. P83916. AlphaScreen HP1-beta / biotin-H3K9me3 peptide binding. Potency, µM (highest dose often 114 µM), hits mostly inhibitors. hit rate 0.56% among 390,000. AID 540317; note: nearly all actives have a fitted effect of over 70% in size
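Compound inhibition of the preformed complex between 50 nM HP1-beta and 50 nM biotinylated H3K9me3 peptide was read by AlphaScreen. Buffer was PBS pH 7.4 with 0.01% Tween-20. Incubations ran 30 min at room temperature, with 10 ug/mL donor/acceptor beads.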
G9a inh-2 = inhibits human G9a histone lysine methyltransferase, hit confirmation. AID 588344. G9a H3K9 monomethylation, AlphaScreen, 2 h. shares compounds with JMJD2A Tudor. hit rate 89% among 370. Potency, µM, usual class: inhibitors; note: nearly all actives have a fitted effect of over 65% in size
RGS4 confirm = inhibits human RGS4, hit validation. shares compounds with JMJD2A Tudor. RGS4 GAP activity, Transcreener GDP fluorescence polarization. Potency, µM, usual class: inhibitors. hit rate 80% among 25
Numbers stand for hits; 0 = inactive; ? = inconclusive; - = not tested or not shown; [ ] = dose if it differs, or a comment. Unless noted, calls come from the whole dose curve; as a rule, active = well fitted curve in the direction sought with a large enough effect; inconclusive = small, poorly fitted or top-dose-only effect, or another doubt; inactive = no such curve, though single readings can be large; an effect the other way counts as inactive or inconclusive.

SMILES	CtBP-E1A blk	BAZ2B inh	Six1-Eya2 inh	JMJD2A Tudor	G9a inh-1	HP1b chromo inh	G9a inh-2	RGS4 confirm
O=C(NCc1ccccc1)c1ccc(CN2CCC(Cc3ccccc3)CC2)cc1	0	0	0	0	0	0	-	-
Cc1cccc(OCCCC(=O)Nc2ccc(N(C)C)cc2)c1	0	?	?	?	1.8µM	0	0.89	-
COc1ccc(N/N=C/c2c(C(=O)O)ccc3ccccc23)cc1	0	0	?	0	0[12.7 µM]	0	-	-
Cn1nnc(NC(=S)NC(=O)c2cccs2)n1	0	?	0	3.2µM	0.79µM	0	7.1	-
COc1ccccc1Nc1c2c(nc3ccc(NC(=O)c4cccc(F)c4)cc13)CCCC2	-	?	-	?	?	0	-	-
CCc1ccc(C(=O)CC2(O)C(=O)N(Cc3ccc(C)cc3)c3ccccc32)cc1 (stereo not given)	-	10µM	-	40µM	5.6µM	?	-	24
Cc1ccc(N2C(=O)C3C4C=CC(C4)C3C2=O)cc1C (stereo not given)	0	0	0	0	0	0	-	-
COc1ccc(OC)c(-c2csc(NC(=O)COC(=O)C3CCC3)n2)c1	0	0	0	0	?	0	10	-

Screens from PubChem.
